High-throughput results (PubChem BioAssay)
This is one part of a sample in which hits are shown more often than they occur.
TTR transcr act – increases transthyretin transcription | 92,000 tested, 1.3% active | activation, % at 16.7 µM | SH-SY5Y TTR promoter Gaussia luciferase, luminescence; 100% = recombinant luciferase protein wells;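 active means activation above the mean of all tested compounds plus 3 SD, cut at about 9.5% in these data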;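 further: cells exposed to compounds for one day before reading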
HuH7 TTR inh – counter-screen for TTR activators: TTR transcription inhibitors in HuH7 cells; shares compounds with TTR transcr act; HuH7 TTR promoter-Gaussia luciferase reporter, luminescence; inhibition, % at 16.7 µM; 1,100 tested, 4% active; AID 1117279;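 active means average inhibition above the solvent-only control wells' mean plus 3 SD, cut at about 15% in these data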;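 further: inhibitors lower well luminescence so higher value means more inhibition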
TTR act confirm – confirmation of human transthyretin transcription activators. shares compounds with TTR transcr act. SHSY5Y TTR promoter Gaussia luciferase, luminescence; 100% = purified Lucia enzyme wells, no cells. activation, % at 16.7 µM. 1,100 tested, under 10 active. AID 1117280;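 active means mean activation above a set limit taken from the earlier primary screen, cut at about 11% in these data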
Hits are given with their value; . = inactive.

SMILES | TTR transcr act | others
CCOC(=O)Cn1c(=O)oc2cc(S(=O)(=O)N3CCc4ccccc43)ccc21 | 14 | HuH7 TTR inh=.;TTR act confirm=.
O=C(CSCc1ccccc1Cl)N/N=C/c1ccco1 | .
COc1cc2cc(CN(CCc3cccc(C)c3)C(=S)NCCCN(C)C)c(=O)[nH]c2cc1OC | .
CC(C)(C)NC(=O)C(c1ccco1)N(Cc1ccc(F)cc1)C(=O)c1snc(C(N)=O)c1N (stereo unspecified) | 10 | HuH7 TTR inh=.;TTR act confirm=.
COCCNC(=O)C1Cc2c(-c3ccc(NC(C)=O)cc3)ccnc2O1 (stereo unspecified) | .
CC(C)CC(c1nnnn1C1CCCCC1)N1CCN(c2ncccn2)CC1 (stereo unspecified) | .
O=C(COC(=O)CNC(=O)c1ccco1)Nc1ccc(Cl)cn1 | .
CSC1=NCCN1C(=O)Cc1ccc(F)cc1 | 10 | HuH7 TTR inh=.;TTR act confirm=.
COc1ccc(OCC(=O)Nc2ccc(N3CCCCC3)cc2)cc1 | .
Cc1ccc(-c2[nH]c(-c3ccc(C(=O)O)cc3)nc2-c2ccccc2)cc1 | 12 | HuH7 TTR inh=.;TTR act confirm=.
CC1CCCN(c2cccc3c2S(=O)(=O)N(Cc2cccc(Cl)c2)[C@@H](C)[C@H](c2ccccc2)O3)C1 (stereo partly specified) | .
CC1=CC(c2ccccc2)n2nc(N)nc2N1 (stereo unspecified) | .
Cc1ccc(NCN2C(=O)C3CC=C(Cl)CC3C2=O)cc1 (stereo unspecified) | .
CCC(C)(C)n1nnnc1C(c1cc2ccc(C)cc2[nH]c1=O)N(Cc1cccnc1)Cc1ccco1 (stereo unspecified) | .
O=C(CCN1C(=O)COc2ccccc21)N1CCN(c2ccccn2)CC1 | .
CCCCNC(=O)n1c(SC)nc2ccccc21 | .
COC(=O)c1sccc1NC(=O)Nc1cc(C)cc(C)c1 | .
CCOC(=O)CNC(=O)N1CCCC(Cc2ccccc2)(C(=O)OCC)C1 (stereo unspecified) | .
COc1ccc2nc(NC(=O)CSc3ccccc3)sc2c1 | .
COc1ccc(CN(C)C[C@H]2Oc3c(NC(=O)Nc4ccccc4)cccc3C(=O)N([C@H](C)CO)C[C@@H]2C)cc1 | .
CCCCCCCNC(=O)C1(CC2CC(c3cccc(Br)c3)=NO2)CCN(C(=O)c2ccccc2)CC1 (stereo unspecified) | 17 | HuH7 TTR inh=.;TTR act confirm=.
CC(=O)Nc1cccc(NC(=O)c2ccc(C)c([N+](=O)[O-])c2)c1 | .
COc1cccc2c1C(CCCC(=O)O)CCC2 (stereo unspecified) | .
C[C@@H]1CN([C@@H](C)CO)S(=O)(=O)c2ccc(Br)cc2O[C@H]1CN(C)C(=O)C1CCC1 | .
O=C(NCc1cccs1)NC1CCCCC1 | .
SMILES | TTR transcr act | others
Cc1sccc1/C=N/NC(=O)c1cccc2ccccc12 | .
CCC(CC)NC(=O)CSc1nnc(-c2ccc(OC)cc2)n1C(C)C | .
CCN(CC)C(=O)CSC1=C(C#N)C(c2ccco2)C(C(=O)OCCOC)=C(C)N1 (stereo unspecified) | .
Cc1ccc(OCc2cc(C(=O)N3CCCC3)no2)cn1 | .
Cc1cccc(/C(N)=N/OC(=O)c2cccnc2)c1 | .
COc1nc(N)nc(NC(=O)c2cccs2)c1N=O | .
Cc1cccc(NC(=O)CSc2c3c(nc4ccccc24)CCC3)n1 | .
C/C(=N\NC(=O)CCc1ccc(S(=O)(=O)N2CCOCC2)cc1)c1ccc(Br)cc1 | .
Cc1ccccc1CC(=O)N1CCCC(CCC(=O)N2CCN(c3ccccn3)CC2)C1 (stereo unspecified) | 11 | HuH7 TTR inh=.;TTR act confirm=.
COc1ccc(CN(C(=O)/C=C/c2ccco2)C2CCS(=O)(=O)C2)cc1OC (stereo unspecified) | .
COc1ccc(C(=O)N/N=C(\C)CC(=O)Nc2cccc(C(F)(F)F)c2)cc1 | .
Cc1cccc(N(C)c2ncnc3onc(-c4ccc(F)cc4)c23)c1C | 13.0 | HuH7 TTR inh=25.3;TTR act confirm=.
Cc1nc2c(C)cccc2c2c1COC2 | .
CC1C(=O)N(Cc2cn(CC3CCCCC3)nn2)CCS(=O)(=O)N1Cc1ccc(-c2ccncc2)cc1 (stereo unspecified) | .
Cc1ccc(S(=O)(=O)Nc2ccc3nc(C)oc3c2)cc1 | .
CCOc1ccc(CCN2C(=S)N([C@@H](CC(C)C)CN3CCC[C@@H]3CN3C(=S)NC[C@@H]3CC(C)C)C[C@@H]2Cc2ccc(O)cc2)cc1 | .
CCCc1nc2sc3c(c2c(=O)[nH]1)CCCC3 | .
Cc1nc2sc(C(c3ccccc3)N3CC(C)OC(C)C3)c(O)n2n1 (stereo unspecified) | .
COc1ccc(-c2nnc(CSc3ncnc4sc5c(c34)CCC5)o2)cc1OC | .
O=c1[nH][nH]c(=O)c(Cl)c1Cl | 12 | HuH7 TTR inh=.;TTR act confirm=.
CC(C)(C)c1cc(C(=O)NC2CC2)n(Cc2ccc(F)cc2)n1 | 9.7 | HuH7 TTR inh=.;TTR act confirm=.
Cc1cccc(OCCC(=O)Nc2nnc(C)s2)c1 | 17 | HuH7 TTR inh=.;TTR act confirm=.
O=C(Cn1[nH]c(=O)c2ccccc2c1=O)Nc1ccc(-c2nnc3n2CCCCC3)cc1 | 12 | HuH7 TTR inh=.;TTR act confirm=.
Cc1ccc(N2CCN(C(=O)c3cc(COc4c(C)cccc4C)on3)CC2)c(C)c1 | .
O=S1(=O)CCOC[C@H](Cc2ccccc2)N1Cc1ccc(F)cc1 | .
SMILES | TTR transcr act | others
COc1ccccc1Cn1nc(C(=O)O)c2ccccc2c1=O | .
COCCC(=O)N1CCC(Oc2ccc(C(=O)N3CCCCC3CCO)cc2)CC1 (stereo unspecified) | .
Cc1ccccc1NC(=O)C1Cc2ccccc2CN1C(=O)OCc1ccccc1 (stereo unspecified) | 11 | HuH7 TTR inh=.;TTR act confirm=.
COc1ccc(OC)c(N=C(C)C2=C(O)COC2=O)c1 | .
CCOC(=O)CN(C(=O)COc1nc(C)cc(C)c1C#N)c1ccc(F)cc1 | .
CCNC(=O)N(C)c1nncnc1C(=O)NC | .
CN(C)c1ccc(CC(=O)N2CCCC(c3cc(C(=O)Nc4ccccc4)no3)C2)cc1 (stereo unspecified) | .
OCC1CCCN(C(=S)NCCc2ccccc2)C1 (stereo unspecified) | .
Cc1cccc(NC(=O)c2cc(S(=O)(=O)N3CCCCC3)c[nH]2)c1C | .
CSc1ncccc1C(=O)OCc1ccccc1F | .
O=C(COc1ccc(-n2cnnn2)cc1)Nc1ccc(F)cc1 | .
CCCCn1nc2cc(C(=O)N[C@H](C)C3CCCCC3)ccc2c1OCC | 11.5 | HuH7 TTR inh=.;TTR act confirm=.
C=CCn1c(C)cc(C(=O)CSc2nc(N)cc(N)n2)c1C | .
COc1ccc(C2CC(c3ccccc3)=NN2C(=O)CCC(=O)O)cc1 (stereo unspecified) | .
c1ccc(COc2ccccc2CNc2nn[nH]n2)cc1 | .
COc1ccc(-c2cc(=O)c3c(OC)c(OC)c(OC)c(OC)c3o2)cc1 | .
COC(=O)c1cc(S(=O)(=O)N2CCN(c3ccc([N+](=O)[O-])cc3)CC2)c[nH]1 | .
O=C(/C=C/C(=O)NCc1cccs1)NCc1cccs1 | .
CCCC(=O)OCC(=O)Nc1ccccc1Sc1ccccc1 | 11.5 | HuH7 TTR inh=.;TTR act confirm=.
CCC1Nc2ncnc(N3CCN(c4ccccn4)CC3)c2N(Cc2ccc(Br)cc2)C1=O (stereo unspecified) | .
NC(=O)c1ccsc1NC(=O)c1nc(-c2ccccc2)n(-c2ccccc2)n1 | .
COCCNC(=O)C1c2cc(OC)c(OC)cc2C(=O)N(C)C1c1cccnc1 (stereo unspecified) | .
COc1cccc(C(=O)OCC(=O)N2CCc3ccccc32)c1OC | 12 | HuH7 TTR inh=.;TTR act confirm=.
